Only some compounds are listed: those with a hit (about 8.1% of all), similar ones and a draw of the others.
MCF10A rerep: DNA re-replication induction in MCF 10a cells | Potency, µM (titrated, usually from 46.1 µM), without a hit: at the highest dose activity, positive = re-replication, actives largely listed as activators | 350,000 compounds, 2.9% hits | MCF 10A DNA re-replication, Hoechst nuclear intensity, 48 h | AID 624296; note: % of control where 0% means no effect; nearly all actives have a fitted effect of over 50% in size
KB-3-1 cytotox: KB-3-1 parental cell cytotoxicity | AID 1347075 | 400,000 compounds, 1.4% hits | KB-3-1 viability, CellTiter-Glo ATP luminescence, 72 h | Potency, µM (highest dose often 46.1 µM), usual class: cytotoxic; note: % is set by controls: 0 for no effect and ±100 for the full control effect; nearly all actives have a fitted effect of over 60% in size
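KB-3-1 cells, DMEM (no phenol red) + 10% FBS; compound by pin transfer, 72 h, 37 °C. Readout: CellTiter-Glo luminescence after 10 min. Data normalized, curve-fitted.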
ELG1 repair inh: blocks ELG1-dependent DNA repair in HEK293T cells | HEK293T ELG1-luciferase reporter, luminescence, 16 h; DNA damage induced by 5-fluorouridine | Potency, µM (titrated, usually from 46.1 µM), for the others: top-dose activity change, negative = inhibition, usual class: inhibitors | 330,000 compounds, 2.3% hits; note: % is set by controls: 0 for no effect and ±100 for the full control effect; nearly all actives have a fitted effect of over 55% in size
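Luminescence from the luciferase reporter, measured 30 min after ONE-Glo reagent at room temperature, was the read-out. Beforehand, 2,000 cells per well were exposed for 16 hr at 37 °C to 5-fluorouridine together with compound or vehicle.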
SW480 rereplic: DNA re-replication induction in SW480 cells | SW480 DNA re-replication, Hoechst DNA content imaging, 48 h | Potency, µM (highest dose often 46.1 µM), inactives show at the highest dose re-replication activation, actives largely listed as activators | 340,000 compounds, 1.8% hits | AID 624297; note: % of control where 0% means no effect; nearly all actives have a fitted effect of over 55% in size
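Hoechst fluorescence of nuclei (405 nm excitation, 500-530 nm emission) measured by plate-scanning imager after 48 hr compound exposure at 37 C; re-replication scored as increased number of nuclei with elevated intensity.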
KB-V1 cytotox: KB-V1 MDR subline cytotoxicity | KB-V1 MDR cells viability, CellTiter-Glo, 72 h | Potency, µM (titrated, usually from 46.1 µM), most hits filed as cytotoxic | 400,000 compounds, 3.4% hits; note: % is set by controls: 0 for no effect and ±100 for the full control effect; nearly all actives have a fitted effect of over 60% in size
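Potencies derive from concentration-effect curves fitted to normalized luminescence (CellTiter-Glo) of KB-V1 cells treated for 72 h at 37 degrees C in phenol-red-free DMEM containing 10% FBS.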
Starred values were filed as active, the others as inactive; i = inactive; ? = inconclusive; . = no result given; [ ] = dose if it differs, or a comment. Calls come from the whole dose curve; as a rule, active = well fitted curve in the direction sought with a large enough effect; inconclusive = small, poorly fitted or top-dose-only effect, or another doubt; inactive = no such curve, though single readings can be large; an effect the other way counts as inactive or inconclusive. Potency is the fitted concentration of half-maximal effect.

SMILES | MCF10A rerep | KB-3-1 cytotox | ELG1 repair inh | SW480 rereplic | KB-V1 cytotox
COc1ccc2c(c1)c(C(=O)CN1CCN(C(=O)c3ccco3)CC1)c(C)n2C | ? | i | 9% | -6% | 23µM*
CCOc1ccc(NC(=S)N2CCCN(Cc3cccc(Cl)c3)C2)cc1 | ? | i | -6% | ? | i
CCOc1ccccc1NC(=O)CSc1nc2c(oc3ccccc32)c(=O)n1-c1ccc(F)cc1 | . | i | . | . | i
COc1ccc(/C=C\C(=O)c2c(O)ccc3c(C)cc(=O)oc23)cc1OC | ? | 16µM* | -16% | ? | 21µM*
Cc1cc(SC#N)cc(C)c1NC(=O)CCl | ? | i | -26% | . | i
Cc1ccc(NC(=O)CSc2nnc(N)s2)c([N+](=O)[O-])c1 | -3% | i | -5% | -1% | i
COc1cc(C#N)ccc1OCC(=O)Nc1ccc(C)c(S(=O)(=O)N2CCOCC2)c1 | -2% | i | ? | -13% | 8.2µM*
Cc1cc(C)cc(NC(=O)CSc2nnc(-c3ccccc3C)o2)c1 | 12% | i | 2% | -4% | 12µM*
O=C(Nc1ccc2c(c1)OCCO2)C(=O)c1c[nH]c2ccccc12 | 9.2µM* | 3.7µM* | ? | 4.6µM* | i
CCN(C(=O)COC(=O)/C=C/c1ccc(S(=O)(=O)N2CCc3ccccc32)cc1)C1CCS(=O)(=O)C1 (stereo not given) | ? | i | 0% | -1% | i
O=C(c1nnsc1S(=O)c1ccc(Cl)cc1)N1CCOCC1 (stereo not given) | 18% | ? | ? | 3% | 13µM*
Cc1nn(-c2ccccc2)c(N2CCCC2)c1/C=N/NC(=O)c1cc(-c2ccccn2)nc2ccccc12 | 8% | i | 8.2µM* | 2% | ?
COC(=O)[C@@]12C[C@@H](CC(=O)NCc3ccccc3)C(=O)N(Cc3cccc4ccccc34)C1=CCC(C)(C)C2 | . | i | . | . | ?
S=C1Cc2ccccc2N1 | ? | 5.8µM* | ? | ? | ?
CCc1nnc2sc(-c3ccc(NC(=O)c4ccc5c(c4)OCCO5)cc3)nn12 | -6% | i | 5.8µM* | 0% | i
Cc1cc(NC(=O)CSCC(=O)N2CCN(c3cccc(C)c3C)CC2)no1 | 4% | i | -18% | -27% | i
CC1Cc2cc(/C=C3/SC(N4CCC(C(N)=O)CC4)=NC3=O)ccc2O1 (stereo not given) | -13% | ? | 26µM* | 13µM* | i
Cc1ccc(S(=O)(=O)NCC(=O)NCC(=O)N(C)Cc2ccc(Br)s2)cc1C | . | i | . | . | ?
COC(=O)[C@@]12C[C@@H](CC(=O)NCc3cccc(C(F)(F)F)c3)C(=O)N(Cc3ccc4c(c3)OCO4)C1=CCC(C)(C)C2 | . | ? | . | . | 21µM*
CC1CCN(c2ccc(S(=O)(=O)NC3=NCCCCC3)cc2[N+](=O)[O-])CC1 | 17% | ? | ? | -11% | 21µM*
COCCN(CC(=O)Nc1cccc(C)c1C)C(=O)C1(c2ccc(Cl)cc2)CCC1 | 79% | i | ? | -12% | i
CCOC(=O)N1CCC(N(CCN(C)C)C(=S)Nc2ccc(F)c(Cl)c2)CC1 | -2% | i | ? | -8% | i
CC(C)NS(=O)(=O)c1ccc(CCC(=O)Nc2cc(Cl)ccc2Oc2ccccc2)cc1 | 18% | ? | ? | 5% | i
COC(=O)c1ccc(Cn2c(C)c(C(=O)Nc3cccc(Oc4ccccc4)c3)sc2=O)o1 | . | ? | . | . | 12µM*
CCOC(=O)N1CCN(C(=O)CSCc2ccc(C)cc2)CC1 | -2% | i | 13% | 0.18µM* | i
SMILES | MCF10A rerep | KB-3-1 cytotox | ELG1 repair inh | SW480 rereplic | KB-V1 cytotox
Cc1cccc(C(=O)Nc2ccn(C)n2)c1 | -12% | i | ? | 18µM* | i
CC(C)CC(=O)NN(C)c1nc(-c2ccccc2)nnc1C(F)(F)F | 9% | i | -9% | -3% | i
CCOC(=S)SCC(=O)Nc1nc(C)c(C)s1 | 18µM* | ? | -15% | 104% | i
COc1ccc(NC(=S)N(CCCN2CCOCC2)Cc2cn(C)c3ccccc23)cc1 | ? | i | -26% | ? | i
COc1ccc(N(C)S(=O)(=O)c2cccc(C(=O)Nc3nnc(C)s3)c2)cc1 | ? | i | ? | -13% | i
CCS(=O)(=O)Nc1cccc(-c2nc3cccnc3s2)c1 | -3% | i | ? | -1% | i
OCC1(Cc2ccccc2)CCCN(Cc2ccc3c(c2)OCCO3)C1 (stereo not given) | 9% | i | -8% | -6% | i
Cn1c(=NC(=O)CCl)sc2ccccc21 | 15µM* | i | ? | ? | ?
CCn1cc(C(=O)N(C)c2ccc(OC)cc2OC)c2cc(OC)c(OC)cc2c1=O | -2% | i | 15µM* | -4% | i
CCCCC(=O)N(C)c1c(CC)nc2c(OCC(=O)c3ccc(F)cc3)cccn12 | . | i | . | . | i
Clc1ccc2[nH]cc(-c3nnnn3-c3ccccc3)c2c1 | 20% | 18µM* | -30% | 17% | 16µM*
COc1ccc(-n2ncc3c2CC(C)(C)CC3NC(=O)c2oc(C)cc2C)cc1 (stereo not given) | 6% | i | -6% | -4% | ?
COc1ccc(C(C)=O)cc1CSc1nnc(-c2ccncc2)n1C | 1% | i | -6% | -16% | i
O=C(NCC(c1ccc(F)cc1)N1CCOCC1)c1ccc([N+](=O)[O-])o1 (stereo not given) | 18µM* | ? | ? | 10µM* | ?
O=c1cc(CSc2nc(NCc3ccccc3)c3ccccc3n2)nc2ccc(Cl)cn12 | 1% | i | ? | -1% | 2.3µM*
COC(=O)C1=C(N)c2c(F)cccc2C1(C#N)c1ccc(F)cc1 (stereo not given) | ? | ? | 10% | 3%[9.22 µM] | i
COc1ccc(C(=O)N2CCN(c3ccc(NC(=O)Cc4ccccc4)cc3)CC2)cc1 | ? | i | 9.2µM* | 0% | ?
COCCCNC(=O)C[C@H]1C[C@H](C(=O)N2CCCCC2)[C@@]2(CCc3ccccc3)c3[nH]c4cc(-c5ccco5)ccc4c3CCN2C1=O | -16% | i | ? | ? | i
c1ccc(Nc2nc(N3CCOCC3)nc(N3CCOCC3)n2)cc1 | ? | 16µM* | ? | 18% | ?
CCOC(=O)c1c(NC(=O)C2=C(C)NC(=S)NC2c2ccc(C)cc2)sc(C)c1C (stereo not given) | ? | ? | ? | 2% | 21µM*
COc1cc(/C=C2\COC/C(=C\c3ccc(O)c(OC)c3)C2=O)ccc1O | 5.8µM* | i | ? | 7.3µM* | i
O=C(NC(NCC1CCCO1)C(Cl)(Cl)Cl)c1cccc2ccccc12 (stereo not given) | 12% | i | -10% | ? | ?
O=C(C[C@H]1C(=O)N(Cc2cccnc2)C[C@@H]1Cc1ccccc1)Nc1ccccc1 | . | i | . | . | i
